{"source": "the supplement of paper PMC8728848", "binders": {"B1": {"name": "Pwp2 (Candida glabrata) (protein)", "chain": "MGSSHHHHHHSSGLVPRGSHMASKNPVELNNVCTFPNDYGRIPGFTVLVGRLGLLISASDYKELLRYPGAFLIATQDTMTTSPNFELTGFPFFTGLYGLTVFPLDLLVELRGYFVPPNSGQYTFTLSDSDDAAIIFLGNPSAFPCGDLQNWPKPSEEDITVTDHLFPSRTLYLIEGVAYPMRIAYYNGIGAGRLNAAFIDPSGTRHTNWEGYIWQYDPCSTCTYS"}}, "assay_in_all_cases": "glycan array binding signal (z-score within array); higher = stronger binding", "settings_in_all_cases": "glycan notation: IUPAC condensed, linker removed", "key": {"[1]": {"target": "Man(a1-2)Man(a1-3)[Man(a1-2)Man(a1-6)]Man", "summary_of_the_method": "(§1)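 The binding signal is a Z-score computed within each array. Data were drawn from 3228 arrays in the Consortium for Functional Glycomics database, restricted to those with a known protein sequence. Scores were averaged over arrays of the same protein sequence at different concentrations or buffers, and over linkers, and negative values can be taken as non-binding.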"}, "[2]": {"target": "Man(a1-2)Man(a1-3)[Man(a1-2)Man(a1-6)]Man(a1-6)[Man(a1-2)Man(a1-2)Man(a1-3)]Man", "summary_of_the_method": "as §1"}, "[3]": {"target": "Man(a1-2)Man(a1-6)[Man(a1-3)]Man(a1-6)[Man(a1-2)Man(a1-2)Man(a1-3)]Man(b1-4)GlcNAc(b1-4)GlcNAc", "summary_of_the_method": "as §1"}, "[4]": {"target": "Man(a1-3)[Man(a1-6)]Man(a1-6)[Man(a1-3)]Man", "summary_of_the_method": "as §1"}, "[5]": {"target": "Neu5Ac(a2-3)Gal(b1-3)GalNAc(b1-3)Gal(a1-4)Gal(b1-4)Glc", "summary_of_the_method": "as §1"}, "[6]": {"target": "Neu5Ac(a2-3)Gal(b1-3)GlcNAc(b1-3)Gal(b1-3)GlcNAc", "summary_of_the_method": "as §1"}, "[7]": {"target": "Neu5Ac(a2-3)Gal(b1-3)GlcNAc6S", "summary_of_the_method": "as §1"}, "[8]": {"target": "Neu5Ac(a2-3)Gal(b1-3)[Fuc(a1-4)]GlcNAc", "summary_of_the_method": "as §1"}, "[9]": {"target": "Neu5Ac(a2-3)Gal(b1-3)[Fuc(a1-4)]GlcNAc(b1-3)Gal(b1-3)[Fuc(a1-4)]GlcNAc", "summary_of_the_method": "as §1"}, "[10]": {"target": "Neu5Ac(a2-3)Gal(b1-4)GlcNAc(b1-2)Man(a1-3)[Neu5Ac(a2-3)Gal(b1-4)GlcNAc(b1-2)Man(a1-6)]Man(b1-4)GlcNAc(b1-4)[Fuc(a1-6)]GlcNAc", "summary_of_the_method": "as §1"}, "[11]": {"target": "Neu5Ac(a2-3)Gal(b1-4)GlcNAc(b1-2)[Neu5Ac(a2-3)Gal(b1-4)GlcNAc(b1-6)]Man(a1-6)[Neu5Ac(a2-3)Gal(b1-4)GlcNAc(b1-2)Man(a1-3)][GlcNAc(b1-4)]Man(b1-4)GlcNAc(b1-4)GlcNAc", "summary_of_the_method": "as §1"}, "[12]": {"target": "Neu5Ac(a2-3)Gal(b1-4)GlcNAc(b1-3)Gal(b1-4)GlcNAc(b1-6)[Gal(b1-3)]GalNAc", "summary_of_the_method": "as §1"}, "[13]": {"target": "Neu5Ac(a2-3)Gal(b1-4)GlcNAc(b1-6)GalNAc", "summary_of_the_method": "as §1"}, "[14]": {"target": "Neu5Ac(a2-3)Gal(b1-4)[Fuc(a1-3)]GlcNAc6S", "summary_of_the_method": "as §1"}, "[15]": {"target": "Neu5Ac(a2-3)[GalNAc(b1-4)]Gal(b1-4)Glc", "summary_of_the_method": "as §1"}, "[16]": {"target": "Neu5Ac(a2-3)[GalNAc(b1-4)]Gal(b1-4)GlcNAc(b1-3)GalNAc", "summary_of_the_method": "as §1"}, "[17]": {"target": "Neu5Ac(a2-6)Gal(b1-4)GlcNAc(b1-2)Man(a1-3)[Neu5Ac(a2-6)Gal(b1-4)GlcNAc(b1-2)Man(a1-6)]Man(b1-4)GlcNAc(b1-4)[Fuc(a1-6)]GlcNAc", "summary_of_the_method": "as §1"}, "[18]": {"target": "Neu5Ac(a2-6)Gal(b1-4)GlcNAc(b1-3)Gal(b1-4)GlcNAc(b1-3)[Neu5Ac(a2-6)Gal(b1-4)GlcNAc(b1-3)Gal(b1-4)GlcNAc(b1-6)]GalNAc", "summary_of_the_method": "as §1"}, "[19]": {"target": "Neu5Ac(a2-6)Gal(b1-4)GlcNAc(b1-3)Gal(b1-4)[Fuc(a1-3)]GlcNAc(b1-3)Gal(b1-4)[Fuc(a1-3)]GlcNAc", "summary_of_the_method": "as §1"}, "[20]": {"target": "Neu5Ac(a2-6)Gal(b1-4)GlcNAc(b1-6)[Gal(b1-3)]GalNAc", "summary_of_the_method": "as §1"}, "[21]": {"target": "Neu5Ac(a2-6)Gal(b1-4)GlcNAc6S", "summary_of_the_method": "as §1"}, "[22]": {"target": "Neu5Ac(a2-6)GalNAc(b1-4)GlcNAc6S", "summary_of_the_method": "as §1"}, "Neu5Ac(a2-8)Neu5Ac": {"target": "Neu5Ac(a2-8)Neu5Ac", "summary_of_the_method": "as §1"}, "[23]": {"target": "Neu5Ac(a2-8)Neu5Ac(a2-8)Neu5Ac", "summary_of_the_method": "as §1"}, "[24]": {"target": "Neu5Ac(a2-8)Neu5Ac(a2-8)Neu5Ac(a2-3)[GalNAc(b1-4)]Gal(b1-4)Glc", "summary_of_the_method": "as §1"}, "[25]": {"target": "Neu5Gc(a2-3)Gal(b1-3)[Fuc(a1-4)]GlcNAc", "summary_of_the_method": "as §1"}, "[26]": {"target": "Neu5Gc(a2-3)Gal(b1-4)GlcNAc", "summary_of_the_method": "as §1"}, "[27]": {"target": "Neu5Gc(a2-8)Neu5Ac(a2-3)Gal(b1-4)GlcNAc", "summary_of_the_method": "as §1"}}, "note": "This is one part of a sample in which the strongest signals are shown more often than they occur.", "data": [{"binder": "B1", "values": [{"measurement": "glycan array binding signal (z-score)", "setting": "[1]", "result": -0.477}, {"measurement": "glycan array binding signal (z-score)", "setting": "[2]", "result": -0.722}, {"measurement": "glycan array binding signal (z-score)", "setting": "[3]", "result": -0.467}, {"measurement": "glycan array binding signal (z-score)", "setting": "[4]", "result": 5.45}, {"measurement": "glycan array binding signal (z-score)", "setting": "[5]", "result": -0.307}, {"measurement": "glycan array binding signal (z-score)", "setting": "[6]", "result": -0.269}, {"measurement": "glycan array binding signal (z-score)", "setting": "[7]", "result": -0.456}, {"measurement": "glycan array binding signal (z-score)", "setting": "[8]", "result": 0.549}, {"measurement": "glycan array binding signal (z-score)", "setting": "[9]", "result": 4}, {"measurement": "glycan array binding signal (z-score)", "setting": "[10]", "result": 0.96}, {"measurement": "glycan array binding signal (z-score)", "setting": "[11]", "result": 4.22}, {"measurement": "glycan array binding signal (z-score)", "setting": "[12]", "result": 1.44}, {"measurement": "glycan array binding signal (z-score)", "setting": "[13]", "result": 4.01}, {"measurement": "glycan array binding signal (z-score)", "setting": "[14]", "result": 0.309}, {"measurement": "glycan array binding signal (z-score)", "setting": "[15]", "result": 0.443}, {"measurement": "glycan array binding signal (z-score)", "setting": "[16]", "result": 0.085}, {"measurement": "glycan array binding signal (z-score)", "setting": "[17]", "result": 1.79}, {"measurement": "glycan array binding signal (z-score)", "setting": "[18]", "result": -0.059}, {"measurement": "glycan array binding signal (z-score)", "setting": "[19]", "result": -0.077}, {"measurement": "glycan array binding signal (z-score)", "setting": "[20]", "result": 3.56}, {"measurement": "glycan array binding signal (z-score)", "setting": "[21]", "result": -0.426}, {"measurement": "glycan array binding signal (z-score)", "setting": "[22]", "result": 4.86}, {"measurement": "glycan array binding signal (z-score)", "setting": "Neu5Ac(a2-8)Neu5Ac", "result": -0.04}, {"measurement": "glycan array binding signal (z-score)", "setting": "[23]", "result": -0.203}, {"measurement": "glycan array binding signal (z-score)", "setting": "[24]", "result": 0.537}, {"measurement": "glycan array binding signal (z-score)", "setting": "[25]", "result": -0.072}, {"measurement": "glycan array binding signal (z-score)", "setting": "[26]", "result": 0.982}, {"measurement": "glycan array binding signal (z-score)", "setting": "[27]", "result": -0.437}]}]}
